# Measurements from PubChem BioAssay.
# Active and inactive are the calls of the source.
# Assay: ATP-based viability of Huh7 replicon cells – cell-based, CellTiter-Glo luminescence, basal, 48 h, cytotoxicity control for HCV replication inhibitor project, primary screen (AID 1143);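 note: Huh7 hepatoma cells carrying a hepatitis C replication reporter with no stimulus; test concentration not given here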
# Settings: higher = more signal, called active from +8 up or from −8 down
row,SMILES,z-score
1,C=C(COC)/C(=C/C[C@H](OC(C)=O)c1ccc(CO)o1)c1cc(C(=O)OC)ccc1OC,-3.08 (inactive)
2,COC(=O)[C@@]1(Cc2ccc(OC)cc2)[C@H]2c3cc(C(=O)N(C)C)n(C)c3C[C@H]2CN1C(=O)c1ccccc1,-3.59 (inactive)
3,CCOC(=O)[C@H]1C/C=C/C[C@H](C(=O)OCC)C(=O)O[C@H]2[C@@H](OC)O[C@H](CO)[C@@H](OC(=O)c3c(OC)cccc3OC)[C@@H]2OC1=O,-4.57 (inactive)
4,CC(C)NC(=O)[C@@]1(c2ccc([N+](=O)[O-])cc2)CC(=O)N(C2CCCCC2)[C@@H]1c1ccc(CO)cc1I,-4.27 (inactive)
5,CN1C(=O)C2C=CC(C(O)c3ccc([N+](=O)[O-])cc3)N(N3CCCCC3)C2C1=O (configuration not stated),0.576 (inactive)
6,COCCOC(=O)N1C(=O)[C@@]2(c3cc(C#CCNC(N)=O)ccc31)[C@H](C(=O)N1CCN(c3ncccn3)CC1)[C@H]1C(=O)O[C@H](c3ccccc3)[C@H](c3ccccc3)N1[C@@H]2c1ccc(OCCO)cc1,0.0164 (inactive)
7,O=C1NC(=O)C2C1C=CC(C(O)c1cc(C(F)(F)F)cc(C(F)(F)F)c1)N2Nc1ccccn1 (configuration not stated),0.804 (inactive)
8,COCCOC(=O)N1C(=O)[C@@]2(c3ccccc31)[C@H](C(=O)N1CCc3cc(OC)c(OC)cc3C1)[C@H]1C(=O)O[C@H](c3ccccc3)[C@H](c3ccccc3)N1[C@@H]2c1ccc(OCCO)cc1,-0.704 (inactive)
9,COC(=O)C(CC#Cc1ccc2c(c1)[C@]1(C(=O)N2)[C@H](C(=O)Nc2nc3ccccc3s2)[C@H]2C(=O)O[C@H](c3ccccc3)[C@H](c3ccccc3)N2[C@@H]1c1ccccc1OCCO)C(=O)OC,-5 (inactive)
10,CN1C(=O)C2C=CC(C(O)c3ccccc3)N(N(c3ccccc3)c3ccccc3)C2C1=O (configuration not stated),0.653 (inactive)
11,COC(=O)[C@@]1(CCS(=O)(=O)c2ccccc2)N=C(c2ccc(OCCCO)cc2)O[C@H]1c1ccccc1CN=[N+]=[N-],-2.7 (inactive)
12,COC(=O)[C@H](Cc1ccccc1)N1CC2=C[C@@H](C3CC3)n3c(=O)n(C)c(=O)n3[C@H]2[C@@H]1[C@@H](O)Cc1ccccc1,-1.18 (inactive)
